From PubChem
HPGD inh: qHTS Assay for Inhibitors of HPGD (15-Hydroxyprostaglandin Dehydrogenase) | 15-hydroxyprostaglandin dehydrogenase [NAD(+)] (Homo sapiens), P15428 | purified HPGD, NADH fluorescence kinetic, PGE2 substrate | Potency, µM, usual class: inhibitors | 150,000 compounds, 4.3% hits | AID 894, 2007; active = well fitted inhibition curve with a large enough effect, not every such curve was filed as active; inconclusive = small, poorly fitted or top-dose-only effect, or another doubt; inactive = no such curve, though single readings can be large or run the other way
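NADH formation kinetics: reaction with 30 uM PGE2 and 1 mM NAD+ (final), 20 nM enzyme, Tris-HCl pH 8 with Tween 20, after 15 min compound preincubation at room temperature. Fluorescence change, last versus first of five reads.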
LMNA splice mod: qHTS Assay for Modulators of Lamin A Splicing; HeLa LMNA splicing GFP/RFP minigene ratio, 48 h; AID 1487, 2009; Potency, µM (highest dose often 46.1 µM), most hits filed as inhibitors; 200,000 compounds, 0.01% hits; active = well fitted inhibition curve with a large enough effect in the signal ratio, with a control signal flat, not every such curve was filed as active; inconclusive = small, poorly fitted or top-dose-only effect, or effect the other way, or a change in a side signal; the % refers to the signal ratio
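Read-out is the ratio of GFP to DsRed2 object intensity, acquired by 488 nm laser-scanning cytometry on HeLa lamin A-EGFP minigene reporter cells. Compound incubation 48 hrs at 37 °C in Opti-MEM with 2% FBS; DMSO 0.5% final.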
ALDH1A1 block: qHTS Assay for Inhibitors of Aldehyde Dehydrogenase 1 (ALDH1A1); Potency, µM (highest dose often 75.3 µM), usual class: inhibitors; 220,000 compounds, 7.3% hits; Aldehyde dehydrogenase 1A1 (Homo sapiens), P00352; Purified ALDH1A1, NADH fluorescence, propionaldehyde substrate; active = well fitted inhibition curve with a large enough effect, not every such curve was filed as active; inconclusive = small, poorly fitted or top-dose-only effect, or another doubt; inactive = no such curve, though single readings can be large or run the other way
Target sequence (P00352 whole entry, looked up): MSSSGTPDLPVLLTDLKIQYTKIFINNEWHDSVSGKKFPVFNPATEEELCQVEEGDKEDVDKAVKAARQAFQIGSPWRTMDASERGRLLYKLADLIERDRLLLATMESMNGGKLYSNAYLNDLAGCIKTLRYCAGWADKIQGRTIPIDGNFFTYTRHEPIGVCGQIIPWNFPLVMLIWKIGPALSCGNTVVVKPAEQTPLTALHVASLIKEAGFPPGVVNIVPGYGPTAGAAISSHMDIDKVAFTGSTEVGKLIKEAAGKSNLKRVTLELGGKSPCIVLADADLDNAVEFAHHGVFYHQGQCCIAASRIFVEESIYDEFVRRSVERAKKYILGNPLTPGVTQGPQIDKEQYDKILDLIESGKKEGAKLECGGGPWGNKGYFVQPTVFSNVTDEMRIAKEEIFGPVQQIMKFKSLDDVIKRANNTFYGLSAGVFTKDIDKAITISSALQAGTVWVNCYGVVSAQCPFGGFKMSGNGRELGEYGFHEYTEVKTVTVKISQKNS
IMPase Li inh: qHTS Assay for Identifying the Cell-Membrane Permeable IMPase Inhibitors: Potentiation with Lithium. CHO-M1 cells, IP1 TR-FRET (IP-One), carbachol + lithium. Potency, µM (doses to about 59.4 µM), hits mostly inhibitors. 210,000 compounds, 0.35% hits. AID 1457, 2008;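 also: IP1 builds up when IMPase is blocked and the TR-FRET signal falls; nearly all actives have a fitted effect of over 50% in size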
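CHO-M1, 2000 cells/well, 16–30 h culture; cpd + low Li+, 30 min 37C; lysis with d2-IP1/Eu-anti-IP1 Ab, 10 min RT; TR-FRET 665/620 ratio and 620 channel; AC50 via Hill.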
Luc counter: Counterscreen for Luciferase (Kinase-Glo TM) Inhibition. Luciferin 4-monooxygenase (Photuris pensylvanica), Q27757. Kinase-Glo luciferase, ATP luminescence, 8 min. Potency, µM (highest dose often 38.3 µM), hits mostly inhibitors. 200,000 compounds, 0.28% hits. AID 1379, 2008; also: nearly all actives have a fitted effect of over 60% in size
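Light output from Kinase-Glo luciferase with luciferin and 10 uM ATP in 50 mM imidazole pH 7.2, KCl, MgCl2, Tween 20, BSA; compound pin-delivered, 8-min ambient incubation, then luminescence read.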
Hits are given with their value; 0 = inactive; ? = inconclusive; - = no result shown; [ ] = dose if it differs, or a comment. Most compounds without a hit are left out; they make up all but 9% or so of the library. Unless noted, calls follow the shape of the dose curve; as a rule, active = well fitted curve in the direction sought with a large enough effect; inconclusive = small, poorly fitted or top-dose-only effect, or another doubt; inactive = no such curve, though single readings can be large; an effect the other way counts as inactive or inconclusive.

SMILES	HPGD inh	LMNA splice mod	ALDH1A1 block	IMPase Li inh	Luc counter
Cc1ccc(-c2noc(CN3CCOCC3)n2)cc1	0	0	0	0	0
CC(CC(=O)NC1CCCC1)c1ccccc1 (centres undefined)	2.5µM	0	0	0	0
CCOc1ccc(CC(=O)C2C(=O)CC(C)(C)CC2=O)cc1OCC	0	0	7.9µM	0	0
N#Cc1cn(-c2ccccc2)nc1-c1ccco1	0	0	28µM	0	0
O=c1cc(/C=C/c2c(F)cccc2Cl)[nH]c2ccccc12	?	0	0	0	0
Cc1ccc(NC(=S)N/N=C2\CCCCC2C)cc1 (centres undefined)	-	0	?	0	0
Cc1cccc(Nc2nc3ccccc3s2)c1C	0	?	0	0	0
COC(=O)C1C(=O)C2=C(CC1C)NC(C)=C(C(=O)OC1CCCCC1)C2c1ccc(N(C)C)cc1 (centres undefined)	0	0	8.9µM	0	0
N#CC1=C(N)n2c(s/c(=C\c3ccco3)c2=O)=C(C#N)C1c1ccco1 (centres undefined)	0	0	22µM	0	0
CC(C)N1C(=O)S/C(=C/c2ccc3c(c2)n(C)c(=O)n3C)C1=O	?	?	8.9µM	0	0
Cc1cccn2c(=O)c(/C=C(\C#N)C(=O)NCc3ccco3)c(N3CCCC(C)C3)nc12 (centres undefined)	15.8µM	0	25.1µM	0	0
CCN(C(=O)COC(=O)/C=C/c1ccccc1)C1CCCCC1	-	0	0	0	0
Cc1ccc(CC(=O)Nc2nc3ccccc3s2)cc1	0	0	?	0	0
COc1ccc(-n2cc(C(=O)OCc3ccc(F)c(F)c3)c3ccccc3c2=O)cc1	-	0	-	-	-
CCn1ccc2cc(S(=O)(=O)N3CCCN(C(=O)Nc4cccc(SC)c4)CC3)ccc21	-	0	-	-	-
COc1ccc(COc2ccc(C3C(S(=O)(=O)c4ccccc4)CON3C)cc2OC)cc1 (centres undefined)	-	?	8.9µM	0	0
COC(=O)c1ccccc1NC(=O)C(C)Oc1ccccc1 (centres undefined)	0	0	0	0	0
O=C(OCc1nnc(-c2ccccc2)o1)c1cc2ccccc2cc1O	-	0	0	0	0
CC(CCc1ccccc1)NC(=O)CCNC(=O)Cn1ccc2ccccc2c1=O (centres undefined)	-	0	0	0	0
O=C(COC(=O)c1cccs1)NCCC1=CCCCC1	17.8µM	0	0	0	0
O=C(NCc1ccccn1)C1CCN(C(=O)c2cc3sccc3n2Cc2ccc(F)cc2)CC1	-	0[9.22 µM]	?	0	0
O=C(O)CCCNC(=O)/C=C/c1ccco1	-	-	22.4µM	-	-
c1ccc(-c2nnc3n2CCCC3)cc1	14µM	0	0	0	0
CCOC(=O)c1ccc(Nc2nc3ccccc3n3c(C)nnc23)cc1	-	0	-	-	-
Cc1cc2c(cc(C(=O)OC(C(=O)NCc3ccco3)C(C)C)n2C)o1 (centres undefined)	0	?	?	0	0
SMILES	HPGD inh	LMNA splice mod	ALDH1A1 block	IMPase Li inh	Luc counter
CCOC(=O)CNC(=S)N(Cc1ccccc1F)C1CCCCC1	-	-	?	0	0
COc1ccc(C(=O)CSc2ccccc2C(=O)O)cc1	-	0	0	0	0
Cc1c(C(=O)NN)sc(-c2ccccc2)c1C#N	-	-	1.3µM	0	0
NNC(=O)c1cc2cc3ccccc3nc2s1	-	-	20µM	0	0
O=C(COC(=O)c1ccccc1)Nc1ccc(Cl)cn1	-	-	0	0	-
COC(=O)[C@H]1C[C@@H]1[C@H](NC(=O)c1cccnc1)c1ccccc1	0	-	?	0	0
CN(C)c1ccc(C=NCC2COc3ccccc3O2)cc1 (centres undefined)	-	0	0.56µM	0	0
CC(C)(C)Sc1ccc(/C=N/O)cc1[N+](=O)[O-]	-	0	22µM	0	0
COCCCN1C(=O)C(=O)/C(=C(/O)c2ccc(C)cc2)C1/C=C/c1ccccc1 (centres undefined)	-	0	?	0	0
CC(C)=CCN1CCN(Cc2cc(C(C)C)n[nH]2)CC1CCO (centres undefined)	-	0	0	0	0
COc1ccc(-n2c(=O)c(CCc3ccccc3)nc3cnc(N(C)C)nc32)cc1	0	-	?	0	0
CC1C(C#N)=C(N)OC2=C1C(=O)CC(C)(C)C2 (centres undefined)	?	0	0	0	0
Cc1noc(C)c1-c1nc(NC2CC2)c2ccccc2n1	-	0	0	0	-
Cc1ccc2[nH]c3c(c2c1)CN(C(=O)CN1CCN(Cc2ccc4c(c2)OCO4)CC1)CC3	0	0	?	0	0
CCS(=O)(=O)N1CCCC(C(=O)NC2CCCCC2C)C1 (centres undefined)	0	0[0.0737 µM]	0	0	0
O=C(/C=C/c1ccc(Br)o1)NCCCN1CCOCC1	-	-	2µM	0	0
Cc1ccc(NC(=O)CN2CCN(S(=O)(=O)c3ccc(C(C)C)cc3)CC2)cc1F	-	0	-	-	-
O=C(NCCCO)/C(=C\c1cn(-c2ccccc2)nc1-c1cccnc1)NC(=O)c1ccccc1	0	0	1.8µM	0	0
CCOC(=O)c1c(NC(=O)c2noc3c2CCCC3)sc(C)c1C	?	0	22.4µM	0	0
COc1ccc(CONc2ncnc3nonc23)cc1[N+](=O)[O-]	-	-	14µM	0	0
CCCCC[C@H](O)/C=C/[C@H]1OC(=O)C[C@H](O)[C@@H]1C/C=C\CCCC(=O)O	0	-	?	0	0
COc1ccc(OC)c(NS(=O)(=O)c2cc3c(cc2Cl)N(C(C)=O)CCO3)c1	-	0	-	-	-
CCCCSc1nnc(-c2ccccc2N)c(=O)[nH]1	0	0	1.6µM	-	0
O=C(CCNS(=O)(=O)c1cccc2nonc12)N1CCN(c2cccc(Cl)c2)CC1	0	0	2µM	0	0
O=c1cc(CSc2nnc(COc3ccccc3Cl)o2)nc2sccn12	18µM	0	?	0	0
SMILES	HPGD inh	LMNA splice mod	ALDH1A1 block	IMPase Li inh	Luc counter
CC1=CC(C)C2C(=O)N(O)C(=O)C2C1 (centres undefined)	0	0	14.1µM	0	0
CN(C)S(=O)(=O)c1ccc(C(=O)OCC(=O)NCc2ccco2)cc1	-	0	15µM	0	0
CC(=O)[C@@]1(N=Nc2ccc(S(N)(=O)=O)cc2)CCOC1=O	0	-	?	0	0[7.66 µM]
CN[C@@H]1[C@H](O)[C@H](NC)[C@H]2O[C@@]3(O)C(=O)C[C@@H](C)O[C@H]3O[C@@H]2[C@H]1O	0	-	0	0	0
O=C(O)CSc1cc(NS(=O)(=O)c2cccc([N+](=O)[O-])c2)c2ccccc2c1O	-	-	3.5µM	-	-
CCOC(=O)C1CCCN(c2c(Nc3ccc(C)c(C)c3)c(=O)c2=O)C1 (centres undefined)	0	0	0	0	0
CCCC1=NN(c2ccc([N+](=O)[O-])cc2)C(=O)/C1=C/N(C)C	0	?	?	0	0
O=C1C(Cl)=C(NC2CCc3ccccc32)C(=O)c2ncccc21 (centres undefined)	0	-	11µM	0	0
Cc1ccc(-c2cc(NC(=O)CCl)n(-c3ccccc3)n2)cc1	0	?	0.5µM	0	0
Cc1cccc(/C=C(\C(=O)C(=O)O)c2ccc3ccccc3n2)c1	-	?	7.94µM	0	0
